Measured values: PubChem BioAssay AID862 (The Scripps Research Institute Molecular Screening Center, 2007)
In all, about 190,000 compounds went through this assay and about 1,700 (0.89%) were called active. The sample as a whole holds a higher share of actives than the screen did. Values without a mark were called inactive.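 How the source made its calls: active means inhibition above the mean inhibition across all screened compounds plus 3 SD (cut at about 44% in these data); inactive means the rest.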

Assay: blockers of STAT3 transcriptional signaling – U3A cells, luciferase, luminescence, MLSCN library, primary screen (AID 862);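 further: 0% = DMSO only wells and 100% = 100 µM nifuroxazide control wells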
Conditions: IL-6 STAT3-luciferase reporter, at 5.5 µM, hits give high values, host cell line lacks STAT1

Row | Structure (SMILES) | inhibition
1 | Cc1cc(C)cc(OCC(=O)Nc2ccc(S(=O)(=O)Nc3ccccn3)cc2)c1 | -0.1%
2 | COc1cc(N=Cc2c(O)[nH]c3ccccc23)cc(OC)c1OC | 56% (active)
3 | COc1cccc(CNC(=O)CCC2CCCN(Cc3ccc(OC(F)F)cc3)C2)c1 (stereo not given) | 13.3%
4 | CCOC(=O)NN1C(=O)c2ccccc2NC1c1cccc(O)c1 (stereo not given) | -10%
5 | COCCCNC(=O)/C=C/c1ccc(OCc2c(F)cccc2Cl)cc1 | 20%
6 | C=CCn1nc(-c2ccccc2)c2c(C)onc2c1=O | 1.6%
7 | CCc1cc2c(N3CCN(c4nnc(CC)s4)CC3)ncnc2s1 | 57.3% (active)
8 | FC(F)(F)c1cccc(Nc2ncnc3ccccc23)c1 | 16.5%
9 | COC(=O)CCNC(=O)c1ccc2[nH]c(C)c(C)c2c1 | 11%
10 | COc1nc(-c2ccc(Cl)cc2)ccc1-c1noc(-c2cccs2)n1 | -4.2%
11 | O=C(c1cc(-c2cccs2)on1)N1CCCCC1 | 24.7%
12 | CC(Sc1nc(-c2ccccc2)cc(C(F)(F)F)n1)C(=O)Nc1ccc2c(c1)OCO2 (stereo not given) | -2.7%
13 | c1coc(CNc2ncnc3ccccc23)c1 | 61.2% (active)
14 | Clc1ccc2nc(CSc3ccccc3)cn2c1 | 62.7% (active)
15 | CC(=O)Nc1ccc(C(=O)CSc2nnc(Cc3ccccc3)o2)cc1 | 0.2%
16 | COc1ccc(C2=NOC3(CC(=O)N(c4ccc(C)cc4)C3=O)C2)cc1 (stereo not given) | 0%
17 | CCc1ccc(-n2c(SCc3cc(=O)n4cc(Br)ccc4n3)nc3[nH]ncc3c2=O)cc1 | 9.7%
18 | CCOc1ccc(NC(=O)CC2C(=O)N(c3ccccc3)C(=O)N2CCOC)cc1 (stereo not given) | -0.8%
19 | CN(c1ccc(OCC(=O)OCC(=O)Nc2cccc([N+](=O)[O-])c2)cc1)S(=O)(=O)c1ccc(F)cc1 | 5.5%
20 | COC(=O)c1sc(NC(=O)c2ccc(OC)cc2OC)nc1C | 86% (active)
21 | Nc1ncc(-c2cc3ccccc3oc2=O)s1 | 14.8%
22 | Cc1ccc(NC(=O)Nc2nnc(-c3ccncc3)s2)cc1 | 9.8%
23 | CCN1CCN(CC(=O)c2cc(OC)c(OC)c(OC)c2)CC1 | 11.2%
24 | N=C(N)SCc1cccc2ccccc12 | 47.8% (active)
25 | Cn1cc([N+](=O)[O-])c(C(=O)Nc2cnn(Cc3ccc(F)cc3)c2)n1 | 36.8%

Row | Structure (SMILES) | inhibition
26 | CCC(=O)Nc1ccc2c(c1)nc(CCN1CCN(C)CC1)n2C | 9.8%
27 | CCSc1nnc(NC(=O)Cc2ccccc2OC)s1 | 1.7%
28 | CCC(C)CN1CCC(CO)(Cc2ccccc2Cl)CC1 (stereo not given) | 3.5%
29 | CCCCCCCCn1c2c(c(=N)c3c1CCC3)CCCC2 | 76.2% (active)
30 | Cc1ccc(CN(C)CC(=O)Nc2cccc([N+](=O)[O-])c2)o1 | 5.5%
31 | CC(=O)c1sc(NC(=O)c2ccc(C)cc2)nc1C | 33.2%
32 | c1c2c(cc3sc(N4CCCCC4)nc13)OCCO2 | 89.7% (active)
33 | CCCOC(=O)c1[nH]c2c(c1C)C(=O)CC(c1cc(OC)c(OC)c(OC)c1)C2 (stereo not given) | 47.1% (active)
34 | CC(C)(C)c1ccc(Oc2ccc(N)cc2)cc1 | 76.2% (active)
35 | c1ccc(-c2[nH]ncc2-c2nc3ccccc3[nH]2)cc1 | 15.2%
36 | CCOC(=O)c1[nH]c2c(c1C)C(=O)CC(c1ccc(N(C)C)cc1)C2 (stereo not given) | -3.7%
37 | C=CCNc1scc(-c2ccccc2)[n+]1CC=C | 4.7%
38 | CCCCCc1ccc(-c2ccc(C(=O)O)cc2)nc1 | 52.6% (active)
39 | S=c1[nH]nc(/C=C/c2ccccc2)o1 | -4.3%
40 | c1ccc(-n2ncc3c(N4CCCC4)ncnc32)cc1 | 46.7% (active)
41 | CCc1ccc(CN(C)Cc2nc(Cc3ccccc3)no2)nc1 | -2.9%
42 | COc1ccc(C(=O)Nc2nncs2)c(OC)c1 | 8.6%
43 | Cc1cccc(C)c1NC(=O)C1(N(C(=O)c2ccccn2)c2ccc(O)cc2)CCCCC1 | 0.2%
44 | CC(C)C(=O)Nc1ccc2c3c(cccc13)CC2 | 1.8%
45 | Cc1cc[n+](-c2[nH]c(=O)sc2/C=N/NC(=O)c2ccccc2[O-])cc1C | 6.7%
46 | CC1CC(C)CN(CCC(=O)Nc2ccc3c(c2)CCC3)C1 (stereo not given) | 3.9%
47 | O=C(Oc1ccccc1)c1ccc2nccnc2c1 | 2.6%
48 | COc1ccc(-c2csc(Nc3ccccn3)n2)cc1 | 51.5% (active)
49 | O=C(CN1CCN(c2ccccn2)CC1)N1CCc2ccccc21 | 1.6%
50 | Cc1ccc2[nH]c(=O)c(CN3CCCCC3)c(-c3ccccc3)c2c1 | 8.1%

Row | Structure (SMILES) | inhibition
51 | Cc1ccccc1CSCCNC(=O)c1ccc(Cl)c(S(=O)(=O)N2CCOCC2)c1 | 4.2%
52 | Cc1ccc(-c2csc(NC(=O)c3cnccn3)n2)cc1C | 15.5%
53 | COc1ccc(C(=O)Nc2ccc(S(=O)(=O)NC(C)C)cc2)cc1 | -0.4%
54 | Nc1nnc(SCn2nnc3ccccc3c2=O)s1 | 9.1%
55 | O=c1c2ccccc2nc2n1C(CSCc1cccc(C(F)(F)F)c1)CS2 (stereo not given) | 49.3% (active)
56 | O=C(N/N=C/C=C/c1ccco1)c1cccs1 | -6.8%
57 | O=C(COC(=O)C1CC2C=CC1C2)Nc1ccccc1 (stereo not given) | 1%
58 | COc1ccc(NC(=O)c2cc3nc(-c4ccccc4)cc(C)n3n2)cc1OC | 17.9%
59 | CCc1ccc2oc(-c3ccc(N)cc3)nc2c1 | 79.6% (active)
60 | Cc1ccnc(NC(=O)C(C)N2C(=O)c3ccccc3C2=O)c1 (stereo not given) | 1.4%
61 | COc1ccc(NS(=O)(=O)c2ccc(NC(=O)c3ccc(N(C)S(C)(=O)=O)cc3)cc2)cc1 | 60.1% (active)
62 | COc1ccc(-c2noc(-c3ccc(C)cc3)n2)cc1 | 11.2%
63 | COc1ccc(OCc2cccc(C(=O)N3CCCC3)c2)cc1 | 29%
64 | Nc1c(C(=O)O)cnn1-c1ccccc1 | -7.4%
65 | CCC(=O)OCCNc1nc(-c2ccccc2)nc2ccccc12 | 1.5%
66 | O=C(/C=C\NCC(=O)c1ccccc1)c1ccccc1 | 22.1%
67 | O=C1N/C(=C/c2cccs2)C(=O)N1Cc1ccc(F)cc1 | -0.7%
68 | Cc1ccccc1CN(c1ccc(C(=O)NCC2CCCO2)cc1)S(C)(=O)=O (stereo not given) | 1%
69 | CC(Sc1nncn1C)C(=O)Nc1cc(C(F)(F)F)ccc1N1CCOCC1 (stereo not given) | 0.4%
70 | COC(=O)c1c(NC(=O)CCCC(=O)O)sc2c1CCCCC2 | 22.2%
71 | COc1ccc(CCNC(=O)Cn2c(=O)n(CC3CCCO3)c(=O)c3ccccc32)cc1OC (stereo not given) | 10.4%
72 | Cc1cc(C)c2[nH]c(=O)c(CN(Cc3ccccc3)C(=S)NCCCN(C)C)cc2c1 | -4.1%
73 | Cc1cc(NC(=O)CN2C(=O)NC(C)(CCc3ccccc3)C2=O)no1 (stereo not given) | -5.6%
74 | Cc1cc(C)c2nc(NC(=O)c3ccc4c(c3)OCO4)sc2c1 | 6.8%
75 | CCOC(=O)C(C)Sc1nc2ccccc2c(=O)n1CC1CCCCC1 (stereo not given) | -5.1%

Row | Structure (SMILES) | inhibition
76 | CC[C@H]1CN2CCc3cc(OC)c(OC)cc3[C@@H]2C[C@@H]1C[C@H]1NCCc2cc(OC)c(OC)cc21 | 101% (active)
77 | O=[N+]([O-])c1ccc2oc(-c3cccc(O)c3)nc2c1 | 1.8%
78 | Cc1ccc(-c2cn(S(=O)(=O)c3cccc([N+](=O)[O-])c3)nc2N)cc1 | 12.3%
79 | COc1cc(SC)ccc1C(=O)Nc1nc(C)cs1 | 111% (active)
80 | CCOC(=O)N1CCC(NC(=O)C(NS(=O)(=O)c2ccc3c(c2)CCN3C(=O)CC)C(C)C)CC1 (stereo not given) | 8.6%
81 | Cc1c(C(=O)O)nnn1-c1nonc1N | -8.4%
82 | S=C(NN=C1CCN(Cc2ccccc2)CC1)NC1CCCCC1 | -0.1%
83 | Cc1cc(N/C=C\C(=O)c2ccc(Cl)c(Cl)c2)no1 | -7.8%
84 | Fc1cccc2ncnc(OCc3ccccc3)c12 | 4.2%
85 | O=C(CC(=O)Nc1ccc(Cl)c(Cl)c1)N/N=C/c1ccc(O)cc1 | -5%
86 | OCCn1c(-c2ccccc2)csc1=Nc1ccccc1 | 46.5% (active)
87 | COC(=O)COc1ccc(S(=O)(=O)Nc2ccc(NC(C)=O)cc2)cc1 | -2%
88 | Cc1ccc(OCCCn2c(=O)oc3ccccc32)cc1 | 16.3%
89 | O=C(CSc1nc2ccccc2c(=O)n1CCCO)N1CCc2ccccc21 | 12.6%
90 | Cc1ccc(NC(=O)NNC(=O)c2sccc2-n2cccc2)cc1 | -2.5%
91 | CCc1cc2c(SCC(=O)Nc3ncc(Cl)c(C)c3Cl)ncnc2s1 | -5.3%
92 | COc1cc(SC)ccc1C(=O)Nc1cc(C)ccn1 | 55.6% (active)
93 | CCN(CCn1cccn1)Cc1nc(-c2ccc(C(=O)OC)cc2)no1 | 7.7%
94 | Cc1cccc(C)c1NC(=O)Nc1ccccc1-n1ccnc1 | 4%
95 | CCOc1ncccc1C(=O)OCc1cn2cc(Cl)ccc2n1 | 12.3%
96 | O=C(COC(=O)c1n[nH]c2ccccc12)NCc1ccccc1 | 5.8%
97 | CCCCCc1ccc(-c2ccc(OCC)cc2)nc1 | 25.3%
98 | Cc1noc(C)c1/C=N/Nc1ccc2ccccc2n1 | -21.3%
99 | COc1ccc(-c2nc3cc([N+](=O)[O-])ccc3o2)cc1OC | 20.3%
100 | Cc1ccc(CC2CC(=O)N(c3nc(C)cc(C)n3)C2=O)cc1 (stereo not given) | -0.9%
